The results in this text go back to the supplement of paper PMC10849652.

The full data set covers some 7,900 targets. This sample favours those with a hit. About 0.6% of all pairs of compound and target were hits. Values without a mark were called inactive.

Sequence of UniProt Q9NYU2 (Q9NYU2 whole entry, looked up): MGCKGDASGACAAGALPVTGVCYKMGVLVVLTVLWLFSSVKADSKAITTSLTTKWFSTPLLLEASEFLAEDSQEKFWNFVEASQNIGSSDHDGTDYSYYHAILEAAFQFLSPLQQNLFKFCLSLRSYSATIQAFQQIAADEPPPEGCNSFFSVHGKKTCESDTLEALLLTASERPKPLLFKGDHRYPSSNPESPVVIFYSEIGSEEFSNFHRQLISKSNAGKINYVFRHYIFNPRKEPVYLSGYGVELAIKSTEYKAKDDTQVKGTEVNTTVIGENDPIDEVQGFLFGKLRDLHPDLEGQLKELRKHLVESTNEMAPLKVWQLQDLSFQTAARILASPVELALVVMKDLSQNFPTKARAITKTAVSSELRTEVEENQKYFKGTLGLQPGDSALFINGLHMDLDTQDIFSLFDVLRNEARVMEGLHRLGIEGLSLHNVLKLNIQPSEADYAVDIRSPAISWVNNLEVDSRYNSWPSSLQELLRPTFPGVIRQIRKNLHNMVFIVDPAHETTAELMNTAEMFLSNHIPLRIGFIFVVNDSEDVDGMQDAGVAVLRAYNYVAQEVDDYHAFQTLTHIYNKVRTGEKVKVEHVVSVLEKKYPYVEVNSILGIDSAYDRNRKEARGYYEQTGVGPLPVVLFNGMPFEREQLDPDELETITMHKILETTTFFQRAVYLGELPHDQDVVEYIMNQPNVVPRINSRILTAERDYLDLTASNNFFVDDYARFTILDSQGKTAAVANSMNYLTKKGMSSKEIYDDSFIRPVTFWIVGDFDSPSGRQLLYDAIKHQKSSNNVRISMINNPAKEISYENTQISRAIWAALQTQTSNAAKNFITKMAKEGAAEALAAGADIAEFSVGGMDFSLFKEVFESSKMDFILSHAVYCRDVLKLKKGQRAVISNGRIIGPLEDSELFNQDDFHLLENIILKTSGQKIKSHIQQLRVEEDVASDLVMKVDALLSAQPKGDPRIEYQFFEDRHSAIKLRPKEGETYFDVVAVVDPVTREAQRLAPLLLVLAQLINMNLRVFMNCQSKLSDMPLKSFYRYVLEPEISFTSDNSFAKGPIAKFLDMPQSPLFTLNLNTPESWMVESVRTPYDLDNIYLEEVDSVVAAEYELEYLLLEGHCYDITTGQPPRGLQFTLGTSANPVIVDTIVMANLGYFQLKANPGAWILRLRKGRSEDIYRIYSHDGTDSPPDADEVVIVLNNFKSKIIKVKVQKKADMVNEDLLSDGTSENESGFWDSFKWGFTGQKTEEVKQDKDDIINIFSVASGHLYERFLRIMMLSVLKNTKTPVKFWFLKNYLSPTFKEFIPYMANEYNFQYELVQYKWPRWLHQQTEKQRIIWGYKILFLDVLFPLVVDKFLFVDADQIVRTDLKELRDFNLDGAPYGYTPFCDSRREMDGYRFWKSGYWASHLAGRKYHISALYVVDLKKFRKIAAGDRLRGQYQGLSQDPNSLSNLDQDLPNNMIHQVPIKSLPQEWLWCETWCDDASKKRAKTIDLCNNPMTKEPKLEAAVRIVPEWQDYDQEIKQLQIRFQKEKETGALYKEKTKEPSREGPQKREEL
Sequence of UniProt Q969T4 (Q969T4 whole entry, looked up): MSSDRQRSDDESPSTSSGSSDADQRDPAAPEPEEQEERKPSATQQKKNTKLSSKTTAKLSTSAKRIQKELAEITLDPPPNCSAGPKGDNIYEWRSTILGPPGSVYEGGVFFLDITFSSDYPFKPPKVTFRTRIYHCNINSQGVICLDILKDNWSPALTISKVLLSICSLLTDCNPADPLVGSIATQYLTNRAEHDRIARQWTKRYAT
Sequence of UniProt Q7Z5K2 (Q7Z5K2 whole entry, looked up): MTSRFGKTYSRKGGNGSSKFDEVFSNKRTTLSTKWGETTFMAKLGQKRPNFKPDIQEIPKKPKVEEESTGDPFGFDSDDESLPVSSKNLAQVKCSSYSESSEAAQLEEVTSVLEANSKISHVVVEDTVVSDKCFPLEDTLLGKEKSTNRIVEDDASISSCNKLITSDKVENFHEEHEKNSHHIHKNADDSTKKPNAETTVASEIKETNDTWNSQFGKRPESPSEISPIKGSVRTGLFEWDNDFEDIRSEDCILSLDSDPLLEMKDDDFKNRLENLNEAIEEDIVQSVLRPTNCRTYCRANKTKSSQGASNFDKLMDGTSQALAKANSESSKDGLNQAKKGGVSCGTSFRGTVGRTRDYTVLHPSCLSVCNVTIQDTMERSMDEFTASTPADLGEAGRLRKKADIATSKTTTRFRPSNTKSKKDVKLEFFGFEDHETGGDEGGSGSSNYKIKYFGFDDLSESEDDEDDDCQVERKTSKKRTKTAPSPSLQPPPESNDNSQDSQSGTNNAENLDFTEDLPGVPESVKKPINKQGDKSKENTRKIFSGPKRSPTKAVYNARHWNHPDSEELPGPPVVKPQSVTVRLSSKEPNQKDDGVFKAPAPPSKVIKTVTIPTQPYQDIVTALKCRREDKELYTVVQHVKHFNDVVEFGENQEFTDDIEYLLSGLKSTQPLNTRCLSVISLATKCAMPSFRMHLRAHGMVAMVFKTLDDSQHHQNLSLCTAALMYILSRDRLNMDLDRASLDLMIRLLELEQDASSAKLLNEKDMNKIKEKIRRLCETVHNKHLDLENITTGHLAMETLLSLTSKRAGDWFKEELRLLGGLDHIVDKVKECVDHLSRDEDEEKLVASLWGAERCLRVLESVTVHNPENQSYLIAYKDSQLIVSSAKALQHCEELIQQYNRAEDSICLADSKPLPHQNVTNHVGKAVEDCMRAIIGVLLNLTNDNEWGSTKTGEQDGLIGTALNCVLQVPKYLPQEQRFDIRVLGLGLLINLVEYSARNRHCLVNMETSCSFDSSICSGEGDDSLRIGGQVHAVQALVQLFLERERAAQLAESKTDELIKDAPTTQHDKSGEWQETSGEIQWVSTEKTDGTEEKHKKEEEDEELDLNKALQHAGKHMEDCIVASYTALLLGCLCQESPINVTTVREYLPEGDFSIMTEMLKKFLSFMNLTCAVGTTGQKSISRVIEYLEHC
Sequence of UniProt P21796 (P21796 whole entry, looked up): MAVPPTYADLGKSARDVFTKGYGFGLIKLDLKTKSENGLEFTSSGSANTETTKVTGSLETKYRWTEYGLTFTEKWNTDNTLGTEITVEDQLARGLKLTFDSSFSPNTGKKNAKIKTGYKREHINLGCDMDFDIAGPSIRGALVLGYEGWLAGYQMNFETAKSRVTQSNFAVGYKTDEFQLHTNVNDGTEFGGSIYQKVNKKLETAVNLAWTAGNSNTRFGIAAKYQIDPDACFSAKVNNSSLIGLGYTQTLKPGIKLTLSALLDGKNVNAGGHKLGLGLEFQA
Sequence of UniProt Q9P253 (Q9P253 whole entry, looked up): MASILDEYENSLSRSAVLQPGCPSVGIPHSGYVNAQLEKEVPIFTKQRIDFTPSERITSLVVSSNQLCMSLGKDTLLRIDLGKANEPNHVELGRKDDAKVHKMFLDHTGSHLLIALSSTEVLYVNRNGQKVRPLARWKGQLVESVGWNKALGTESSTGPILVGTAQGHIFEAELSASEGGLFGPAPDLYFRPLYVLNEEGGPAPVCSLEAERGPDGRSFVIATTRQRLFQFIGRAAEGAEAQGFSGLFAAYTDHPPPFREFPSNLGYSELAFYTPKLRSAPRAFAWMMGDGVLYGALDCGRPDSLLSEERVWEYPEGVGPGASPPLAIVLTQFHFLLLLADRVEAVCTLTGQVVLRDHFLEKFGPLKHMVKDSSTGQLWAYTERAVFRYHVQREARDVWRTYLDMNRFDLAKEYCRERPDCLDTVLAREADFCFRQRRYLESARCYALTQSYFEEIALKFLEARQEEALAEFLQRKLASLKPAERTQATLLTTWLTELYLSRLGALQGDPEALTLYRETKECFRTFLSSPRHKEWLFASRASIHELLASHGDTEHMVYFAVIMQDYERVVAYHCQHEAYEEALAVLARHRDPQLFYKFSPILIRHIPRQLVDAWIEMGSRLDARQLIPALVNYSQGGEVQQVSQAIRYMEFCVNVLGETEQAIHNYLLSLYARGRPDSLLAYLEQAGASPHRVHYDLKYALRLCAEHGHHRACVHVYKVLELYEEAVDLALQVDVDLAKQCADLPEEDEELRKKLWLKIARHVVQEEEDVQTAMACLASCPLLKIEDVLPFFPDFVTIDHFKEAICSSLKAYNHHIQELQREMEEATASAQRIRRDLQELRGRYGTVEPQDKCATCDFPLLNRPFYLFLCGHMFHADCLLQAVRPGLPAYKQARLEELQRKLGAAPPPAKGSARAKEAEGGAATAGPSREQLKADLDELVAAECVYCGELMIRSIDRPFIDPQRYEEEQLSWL
Sequence of UniProt Q9Y5K5 (Q9Y5K5 whole entry, looked up): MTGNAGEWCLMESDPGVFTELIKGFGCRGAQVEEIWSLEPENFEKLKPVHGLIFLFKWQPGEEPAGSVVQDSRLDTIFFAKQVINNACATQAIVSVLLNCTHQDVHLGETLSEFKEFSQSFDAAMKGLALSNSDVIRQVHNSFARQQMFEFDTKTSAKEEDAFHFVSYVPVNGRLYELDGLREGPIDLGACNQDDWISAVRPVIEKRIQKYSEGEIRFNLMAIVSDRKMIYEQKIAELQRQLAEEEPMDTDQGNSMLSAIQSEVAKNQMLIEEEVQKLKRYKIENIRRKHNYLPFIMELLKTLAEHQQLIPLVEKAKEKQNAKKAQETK
Sequence of UniProt Q7Z6J8 (Q7Z6J8 whole entry, looked up): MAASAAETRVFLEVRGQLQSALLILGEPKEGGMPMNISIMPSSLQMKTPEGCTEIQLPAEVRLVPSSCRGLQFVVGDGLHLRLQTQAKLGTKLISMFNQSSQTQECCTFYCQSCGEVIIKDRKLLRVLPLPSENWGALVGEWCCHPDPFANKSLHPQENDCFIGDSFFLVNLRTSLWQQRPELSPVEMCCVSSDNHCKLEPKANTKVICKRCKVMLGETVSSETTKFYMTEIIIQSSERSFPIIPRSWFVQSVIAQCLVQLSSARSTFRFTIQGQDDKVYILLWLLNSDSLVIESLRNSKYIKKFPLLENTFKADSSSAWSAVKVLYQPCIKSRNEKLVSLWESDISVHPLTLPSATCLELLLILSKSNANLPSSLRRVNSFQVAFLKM
Sequence of UniProt Q9UDW1 (Q9UDW1 whole entry, looked up): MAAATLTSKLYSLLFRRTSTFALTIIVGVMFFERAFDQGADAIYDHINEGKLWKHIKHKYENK

Compound in one assay: FC(F)(F)c1ccc(/C=C/c2nc(COc3ccc(CCCCn4ccnn4)cc3)co2)cc1 [mubritinib]
As to the kind of experiment: log2 fold change, soluble protein after heating vs DMSO (PISA); higher = thermal stabilisation; K562 cells, 10 uM, 30 min; active = over 0.2 and 3.5 SD of the protein, either way, in both replicates (recomputed). The procedure, abridged:
(§1)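 K562 cells at 2×10^6 cells/mL were treated with 10 μM compound for 30 min. Aliquots were heated for 3 min across 48°C-58°C, pooled, and extracted in PBS with 0.5% NP-40 at 4°C; soluble protein was the supernatant after 21,000xg for 90 min. Soluble protein was quantified by TMTpro 16plex LC-MS/MS with channel sums equalised, and reported as log2 fold change in thermal stability against DMSO controls, with values from duplicates.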
Regarding VTA1 (UniProt Q9NP79), the log2 fold change is 0.033.
On the same count and under the same terms, the figure for UBE4B isoform 4 (UniProt O95155) is 0.032; for USO1 isoform 2 (UniProt O60763) it is 0.032.
On the same count and under the same terms, with VPS16 (UniProt Q9H269) the figure was 0.083; with WAPL isoform 3 (UniProt Q7Z5K2), 0.156; with VTI1A (UniProt Q96AJ9), -0.007.
On the same count and under the same terms, the figure for VPS8 (UniProt Q8N3P4) is 0.043; for UFL1 (UniProt O94874) it is 0.062; for UTP4 (UniProt Q969X6) it is -0.025.
Consider UTP14A (UniProt Q9BVJ6), for which the log2 fold change was -0.086.
With UGGT1 (UniProt Q9NYU2), the log2 fold change is -0.043.
The same measure, in the same setting: the figure for VPS18 (UniProt Q9P253) is 0.088.
Same read-out and setting: with UBA6 the figure was 0.228 (active); with TMEM161A (UniProt Q9NX61), 0.027; with TNFRSF10A (UniProt O00220), -0.05.
As to TRMT61A (UniProt Q96FX7), the log2 fold change is -0.125.
TRAPPC8 (UniProt Q9Y2L5): the log2 fold change was 0.045.
Take UBE2S (UniProt Q16763): the log2 fold change is 0.002.
Same read-out and setting: with UBE2E3 (UniProt Q969T4) the figure was 0.056; with UCHL5 (UniProt Q9Y5K5), -0.001.
Take VTI1B (UniProt Q9UEU0): the log2 fold change was -0.055.
Regarding TNPO1 (UniProt Q92973), the log2 fold change is 0.005.
Consider UQCR10 (UniProt Q9UDW1), for which the log2 fold change was -0.024.
The same measure, in the same setting: with TMEM87B (UniProt Q96K49) the figure was 0.006; with USP34 (UniProt Q70CQ2), -0.049.
On the same count and under the same terms, the figure for USP14 (UniProt P54578) is 0.029; for VPS51 (UniProt Q9UID3) it is 0.083.
Still for that read-out and setting: the figure for UBE2J1 (UniProt Q9Y385) is 0.132.
UBE3D (UniProt Q7Z6J8): the log2 fold change was 0.009.
Still for that read-out and setting: the figure for TRAM1 (UniProt Q15629) is -0.022; for TOP2A isoform 4 (UniProt P11388) it is -0.292.
The same measure, in the same setting: the figure for XPNPEP3 (UniProt Q9NQH7) is 0.02; for TRAPPC2L (UniProt Q9UL33) it is 0.013; for XPO5 (UniProt Q9HAV4) it is 0.006.
For WDHD1 (UniProt O75717), the log2 fold change was 0.067.
The same measure, in the same setting: with VDAC1 (UniProt P21796) the figure was 0.02.

Compound in the next assay: NC(=O)Nc1cc(-c2cccc(F)c2)sc1C(=O)N[C@H]1CCCNC1
The description is as above. The procedure, abridged: as §1
As for VTA1 (UniProt Q9NP79), the log2 fold change was -0.029.
As for UBE4B isoform 4 (UniProt O95155), the log2 fold change was 0.005.
Turning to USO1 isoform 2 (UniProt O60763), the log2 fold change is -0.009.
The same measure, in the same setting: the figure for VPS16 (UniProt Q9H269) is 0.041; for WAPL isoform 3 (UniProt Q7Z5K2) it is -0.009.
The same measure, in the same setting: with VTI1A (UniProt Q96AJ9) the figure was -0.07; with VPS8 (UniProt Q8N3P4), -0.035.
Still for that read-out and setting: with UFL1 (UniProt O94874) the figure was -0.06; with UTP4 (UniProt Q969X6), 0.049.
For the target UTP14A (UniProt Q9BVJ6), the log2 fold change was 0.079.
Turning to UGGT1 (UniProt Q9NYU2), the log2 fold change was 0.028.
The same measure, in the same setting: the figure for VPS18 (UniProt Q9P253) is 0.019; for UBA6 it is -0.048.
With TMEM161A (UniProt Q9NX61), the log2 fold change is 0.043.
In the case of TNFRSF10A (UniProt O00220), the log2 fold change is -0.097.
As for TRMT61A (UniProt Q96FX7), the log2 fold change was 0.027.
The same measure, in the same setting: with TRAPPC8 (UniProt Q9Y2L5) the figure was -0.039.
The same measure, in the same setting: with UBE2S (UniProt Q16763) the figure was -0.04; with UBE2E3 (UniProt Q969T4), -0.007.
As to UCHL5 (UniProt Q9Y5K5), the log2 fold change is -0.003.
Same read-out and setting: the figure for VTI1B (UniProt Q9UEU0) is 0.023.
Same read-out and setting: the figure for TNPO1 (UniProt Q92973) is 0.003.
For UQCR10 (UniProt Q9UDW1), the log2 fold change is -0.053.
As for TMEM87B (UniProt Q96K49), the log2 fold change is -0.098.
On the same count and under the same terms, the figure for USP34 (UniProt Q70CQ2) is 0.012.
On the same count and under the same terms, the figure for USP14 (UniProt P54578) is -0.008; for VPS51 (UniProt Q9UID3) it is -0.02.
With UBE2J1 (UniProt Q9Y385), the log2 fold change is 0.031.
Still for that read-out and setting: the figure for UBE3D (UniProt Q7Z6J8) is -0.019; for TRAM1 (UniProt Q15629) it is -0.104; for TOP2A isoform 4 (UniProt P11388) it is 0.159.
Consider XPNPEP3 (UniProt Q9NQH7), for which the log2 fold change is 0.034.
With TRAPPC2L (UniProt Q9UL33), the log2 fold change was 0.005.
In the case of XPO5 (UniProt Q9HAV4), the log2 fold change was -0.025.
Same read-out and setting: with WDHD1 (UniProt O75717) the figure was -0.037; with VDAC1 (UniProt P21796), 0.025.
